Results: PubChem BioAssay (NCATS)
“And” between values parts separate entries of the source, which are not always exact repeats. Identical values can stand only once. Inconclusive results are not listed. The source made the active and inactive calls. Unless noted, calls follow the shape of the dose curve; as a rule, active = well fitted curve in the direction sought with a large enough effect; inconclusive = small, poorly fitted or top-dose-only effect, or another doubt; inactive = no such curve, though single readings can be large; an effect the other way counts as inactive or inconclusive.

Legend:
[1] = Cellular Toxicity (caspase-3) SHSY5Y (AID 657)
How it was run: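 SH-SY5Y human neuroblastoma cells (1500/well) were treated with compounds for 16 h at 37 °C, then Caspase-Glo 3/7 luminescence was read after 1 h at room temperature. Data normalized to DMSO and 10 uM staurosporine; AC50 from Hill fits.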

[2] = Cellular Toxicity (caspase-3) SK-N-SH (AID 661);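 also: 0% = DMSO basal and 100% = 10 µM staurosporine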
How it was run: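 Human SK-N-SH neuroblastoma cells, 1500/well, were exposed to compounds for 16 hours at 37 °C. Caspase-Glo 3/7 luminescence was normalized to DMSO (basal) and 10 uM staurosporine (100%), and AC50 came from a Hill fit.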

[3] = Cellular Toxicity (caspase-3) NIH 3T3 (AID 666);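 also: caspase signal read after 16 h compound exposure; 0% = DMSO basal and 100% = 100 µM tamoxifen stimulation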
How it was run: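 Mouse NIH 3T3 fibroblasts (1000/well) treated 16 h at 37 C; caspase-3/7 activity measured by Caspase-Glo 3/7 luminescence after 20 min. Normalized to DMSO and 100 uM tamoxifen; AC50 from Hill fits.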

[4] = target: Cytochrome P450 3A4 (Homo sapiens) (UniProt P08684); test: qHTS Assay for Inhibitors and Substrates of Cytochrome P450 3A4 (AID 884); also: nearly all actives have a fitted effect of over 50% in size; also: potency is read from the fitted curve at half-maximal effect
Sequence of Cytochrome P450 3A4 (Homo sapiens) (P08684 whole entry, looked up): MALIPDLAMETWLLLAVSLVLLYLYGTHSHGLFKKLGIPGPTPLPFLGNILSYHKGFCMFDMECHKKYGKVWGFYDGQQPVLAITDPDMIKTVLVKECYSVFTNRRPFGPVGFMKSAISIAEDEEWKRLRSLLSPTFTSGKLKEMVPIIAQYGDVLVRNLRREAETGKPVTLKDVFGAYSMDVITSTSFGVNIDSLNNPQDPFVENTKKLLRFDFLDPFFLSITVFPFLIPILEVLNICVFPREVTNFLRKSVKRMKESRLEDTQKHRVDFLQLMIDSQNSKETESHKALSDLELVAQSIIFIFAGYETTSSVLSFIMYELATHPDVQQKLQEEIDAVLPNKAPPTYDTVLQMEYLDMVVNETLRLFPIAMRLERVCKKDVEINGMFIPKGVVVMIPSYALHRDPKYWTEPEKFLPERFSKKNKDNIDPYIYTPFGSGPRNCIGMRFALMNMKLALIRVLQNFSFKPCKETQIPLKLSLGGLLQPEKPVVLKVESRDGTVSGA
How it was run: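 20 nM human CYP3A4 with 25 uM Luciferin-PPXE (at KM) in 200 mM KPO4, preincubated 10 min with compound; NADPH regeneration started a 60 min RT reaction. Luciferin detected by luminescence, normalized to 57 uM ketoconazole as full inhibition.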

[5] = MultiTox-Fluor Cytotoxicity Assay - LYMP1-001 - Live Cells (AID 947);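 also: 0% = DMSO only and full inhibition = tetraoctylammonium bromide control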
[6] = MultiTox-Fluor Cytotoxicity Assay - LYMP1-002 - Dead Cells (AID 960);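 also: 0% = DMSO and 100% = tetraoctylammonium bromide; nearly all actives have a fitted effect of over 60% in size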
How it was run: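 Human lymphoblastoid LYMP1-002 cells, 2500/well, treated 16 h at 37 C; dead-cell protease cleavage of bis-AAF-R110 read by fluorescence (485/520); normalized to DMSO and 15 uM tetraoctylammonium bromide; AC50 from Hill fit.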

[7] = Cell Viability - LYMP2-004 (AID 966);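 also: plate controls were DMSO only for no effect and tetraoctylammonium bromide control for full effect; nearly all actives have a fitted effect of over 65% in size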
How it was run: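 Lymphoblastoid LYMP2-004 cells, 2500 per well, were preincubated for 5 hr and then treated with compound for 24 h at 37 C in complete medium. Viability was read as cellular ATP by CellTiter-Glo luminescence, and AC50 values were taken from Hill fits to concentration-response data.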

[8] = Cell Viability - LYMP2-005 (AID 967);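 also: series mostly up to about 92 µM; plate controls were DMSO only for no effect and 92 µM tetraoctylammonium bromide control for full effect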
How it was run: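 CellTiter-Glo luminescence (cellular ATP) read-out; LYMP2-005 lymphoblastoid cells, 2500/well, 5 h pre-incubation, then 24 h compound exposure at 37 C in complete medium. Tetraoctylammonium bromide positive control; AC50 by standard Hill fit.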

[9] = Cell Viability - LYMP2-009 (AID 968);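 also: series mostly up to about 92 µM; 0% = DMSO alone and the full-kill end = tetraoctylammonium bromide at 92 µM; nearly all actives have a fitted effect of over 55% in size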
[10] = Cell Viability - LYMP2-008 (AID 980); also: % is scaled to controls: 0 for no effect and ±100 for the full control effect; nearly all actives have a fitted effect of over 60% in size
How it was run: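 LYMP2-008 lymphoblastoid cells (2500/well) plated 5 h, then treated 24 h at 37 C in complete medium. Viability read as intracellular ATP by CellTiter-Glo luminescence after 30 min at room temperature; AC50 from Hill fits.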

[11] = target: Glucocorticoid receptor (Homo sapiens) (UniProt P04150); test: qHTS assay for small molecule agonists of glucocorticoid receptor signaling (AID 588532; active = well fitted curve in the direction sought with a large enough effect in the signal ratio, with a control signal flat; the % refers to the signal ratio;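 also: 100% = dexamethasone at 0.1 µM and 0% = DMSO only wells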); conditions: HeLa MMTV-bla, beta-lactamase ratio, agonist, 18 h; stronger effect = higher value; percent of dexamethasone control, DMSO zero
Sequence of Glucocorticoid receptor (Homo sapiens) (P04150 whole entry, looked up): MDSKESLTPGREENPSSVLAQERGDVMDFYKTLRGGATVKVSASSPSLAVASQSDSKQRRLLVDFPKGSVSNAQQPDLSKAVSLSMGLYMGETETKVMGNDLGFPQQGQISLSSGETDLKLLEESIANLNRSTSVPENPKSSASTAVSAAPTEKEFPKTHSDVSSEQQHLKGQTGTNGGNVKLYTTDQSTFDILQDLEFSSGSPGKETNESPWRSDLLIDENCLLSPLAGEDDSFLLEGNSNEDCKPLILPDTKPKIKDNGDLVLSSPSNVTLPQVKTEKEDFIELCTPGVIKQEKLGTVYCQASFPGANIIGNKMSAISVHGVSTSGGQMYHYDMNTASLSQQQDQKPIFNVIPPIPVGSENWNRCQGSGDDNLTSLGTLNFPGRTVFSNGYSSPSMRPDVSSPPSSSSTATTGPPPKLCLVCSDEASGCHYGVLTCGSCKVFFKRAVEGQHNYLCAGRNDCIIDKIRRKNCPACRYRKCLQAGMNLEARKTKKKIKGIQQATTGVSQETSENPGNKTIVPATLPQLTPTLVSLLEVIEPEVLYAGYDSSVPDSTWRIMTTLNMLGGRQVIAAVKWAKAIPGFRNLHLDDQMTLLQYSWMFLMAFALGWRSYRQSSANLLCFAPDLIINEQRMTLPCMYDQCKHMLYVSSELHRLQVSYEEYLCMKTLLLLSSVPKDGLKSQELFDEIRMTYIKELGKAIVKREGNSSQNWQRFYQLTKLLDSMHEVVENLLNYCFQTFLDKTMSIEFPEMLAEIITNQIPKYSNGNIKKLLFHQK
How it was run: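 Agonist-mode qHTS: GRE-driven beta-lactamase in HeLa cells exposed 18 h to titrated compounds (up to 92 uM), then CCF4 ratio read after 2 h at RT; Hill-fitted EC50, efficacy relative to 0.1 uM dexamethasone.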

[12] = target: Glucocorticoid receptor (Homo sapiens) (UniProt P04150); test: qHTS assay for small molecule antagonists of glucocorticoid receptor signaling (AID 588533; active = well fitted inhibition curve with a large enough effect in the signal ratio, with a control signal flat, not every such curve was filed as active; the % refers to the signal ratio;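 also: cells stimulated with 2 nM dexamethasone as agonist; % is scaled to controls: 0 for no effect and ±100 for the full control effect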)
How it was run: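 Antagonist-mode qHTS: compound titrations added to GRE-bla HeLa cells, then dexamethasone 2 nM final; 18 h, 37 C. CCF4 FRET fluorescence normalized to dexamethasone and DMSO; IC50 from Hill fit.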

[13] = target: Peroxisome proliferator-activated receptor gamma (Homo sapiens) (UniProt P37231); test: qHTS assay for small molecule agonists of peroxisome proliferator-activated receptor gamma signaling (AID 588536; active = well fitted curve in the direction sought with a large enough effect in the signal ratio, with a control signal flat, not every such curve was filed as active; the % refers to the signal ratio;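 also: 0% = DMSO basal wells and 100% = rosiglitazone at 2 µM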)
Sequence of Peroxisome proliferator-activated receptor gamma (Homo sapiens) (P37231 whole entry, looked up): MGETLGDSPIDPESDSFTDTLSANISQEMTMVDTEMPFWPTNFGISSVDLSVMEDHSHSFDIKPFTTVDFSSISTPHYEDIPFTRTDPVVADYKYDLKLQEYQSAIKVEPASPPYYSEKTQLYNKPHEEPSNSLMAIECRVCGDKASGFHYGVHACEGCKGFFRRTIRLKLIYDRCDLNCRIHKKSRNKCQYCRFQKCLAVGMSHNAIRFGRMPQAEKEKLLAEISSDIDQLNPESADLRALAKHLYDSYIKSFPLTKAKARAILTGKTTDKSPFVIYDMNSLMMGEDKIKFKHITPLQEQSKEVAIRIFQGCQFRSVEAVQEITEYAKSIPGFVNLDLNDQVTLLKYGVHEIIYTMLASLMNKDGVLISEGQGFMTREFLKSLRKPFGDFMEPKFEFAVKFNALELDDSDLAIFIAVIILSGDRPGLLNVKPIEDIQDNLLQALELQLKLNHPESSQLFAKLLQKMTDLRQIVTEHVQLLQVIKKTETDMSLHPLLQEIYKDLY
How it was run: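 HEK293 UAS-bla reporter line, 1% charcoal/dextran FBS; titration, 16 h, 37 C; CCF4 loading 2 h RT; fluorescence 460/530 nm. Normalized to rosiglitazone 2 uM = 100%, DMSO = 0%.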

[14] = target: Thyroid hormone receptor beta (Homo sapiens) (UniProt P10828); test: qHTS assay for small molecule antagonists of thyroid hormone receptor beta signaling (AID 588547; active = well fitted inhibition curve with a large enough effect in the signal ratio, with a control signal flat, not every such curve was filed as active; the % refers to the signal ratio;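 also: cells stimulated with 0.4 nM T3 agonist during compound exposure; series mostly up to about 77 µM; % is scaled to controls: 0 for no effect and ±100 for the full control effect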); conditions: TR-UAS-bla HEK293, beta-lactamase ratio, antagonist mode, 18 h
Sequence of Thyroid hormone receptor beta (Homo sapiens) (P10828 whole entry, looked up): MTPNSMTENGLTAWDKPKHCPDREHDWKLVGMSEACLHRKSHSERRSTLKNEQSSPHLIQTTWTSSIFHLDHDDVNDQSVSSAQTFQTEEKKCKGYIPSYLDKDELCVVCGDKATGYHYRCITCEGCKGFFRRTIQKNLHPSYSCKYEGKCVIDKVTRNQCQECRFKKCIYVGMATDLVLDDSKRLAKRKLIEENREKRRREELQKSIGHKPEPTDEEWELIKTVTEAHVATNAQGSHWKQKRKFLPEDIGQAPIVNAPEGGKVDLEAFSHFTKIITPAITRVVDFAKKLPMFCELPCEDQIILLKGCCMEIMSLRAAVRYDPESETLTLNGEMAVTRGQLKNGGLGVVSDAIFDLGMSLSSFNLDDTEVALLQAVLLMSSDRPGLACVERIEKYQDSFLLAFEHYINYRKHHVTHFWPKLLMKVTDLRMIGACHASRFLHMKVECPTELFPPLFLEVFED
How it was run: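 Inhibition of T3-driven (0.4nM final) beta-lactamase reporter activity was measured over 0.59 nM to 92 uM compound after 18 h at 37 C. The cells were GripTite HEK293 TR-UAS-bla in charcoal/dextran-stripped serum, with CCF4 ratio read-out and IC50 from Hill fits.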

[15] = qHTS assay for small molecule activators of the p53 signaling pathway (AID 651743; active = well fitted activation curve with a large enough effect in the signal ratio, not every such curve was filed as active; the % refers to the signal ratio; also: series mostly up to about 92 µM; % of control where 0% means no effect); conditions: HCT-116 p53RE-bla, beta-lactamase FRET ratio, 16 h; activation: stronger effect = higher value
How it was run: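 Read-out is fluorescence intensity from the LiveBLAzer B/G FRET substrate, added for 2 hours at room temperature after HCT-116 p53RE-bla cells had been incubated with compounds for 16 hours at 37 C.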

[16] = qHTS assay for small molecule disruptors of the mitochondrial membrane potential - 5 hr assay (AID 651755; calls by dose curve; also: nearly all actives have a fitted effect of over 40% in size; also: potency is read from the fitted curve at half-maximal effect)
How it was run: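 HepG2, 2,000 cells/well, overnight attach; cpd or DMSO 5 hr, 37C/5% CO2; Mito-MPS 30 min 37C; fluor 490/535 + 540/590 nm.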

[17] = target: Tumor necrosis factor (Homo sapiens) (UniProt P01375); test: qHTS assay to identify small molecules that stimulate Tumor Necrosis Factor-alpha (TNF-alpha) secretion (AID 651757; active = well fitted curve in the direction sought with a large enough effect in the signal ratio; the % refers to the signal ratio; also: 0% is about no effect)
Sequence of Tumor necrosis factor (Homo sapiens) (P01375 whole entry, looked up): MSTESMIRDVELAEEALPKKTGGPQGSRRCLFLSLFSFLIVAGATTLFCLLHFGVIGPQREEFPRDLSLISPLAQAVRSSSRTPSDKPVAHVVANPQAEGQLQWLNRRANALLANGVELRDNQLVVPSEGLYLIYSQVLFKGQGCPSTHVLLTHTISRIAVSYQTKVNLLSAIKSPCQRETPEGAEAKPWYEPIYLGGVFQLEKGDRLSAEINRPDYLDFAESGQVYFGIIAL
How it was run: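 THP-1 cells (3000/well) exposed to compounds 17 hrs at 37 C. Secreted TNF-alpha detected by HTRF with cryptate- and XL665-labeled anti-TNF-alpha antibodies after 3 hr at room temperature.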

[18] = target: Nuclear receptor subfamily 1 group I member 2 (Rattus norvegicus) (UniProt Q9R1A7); test: qHTS assay for small molecule activators of the rat pregnane X receptor (rPXR) signaling pathway (AID 651751; call rule not given here; also: 0% is about no effect); conditions: rPXR reporter cells, luciferase (One-Glo), 24 h
Sequence of Nuclear receptor subfamily 1 group I member 2 (Rattus norvegicus) (Q9R1A7 whole entry, looked up): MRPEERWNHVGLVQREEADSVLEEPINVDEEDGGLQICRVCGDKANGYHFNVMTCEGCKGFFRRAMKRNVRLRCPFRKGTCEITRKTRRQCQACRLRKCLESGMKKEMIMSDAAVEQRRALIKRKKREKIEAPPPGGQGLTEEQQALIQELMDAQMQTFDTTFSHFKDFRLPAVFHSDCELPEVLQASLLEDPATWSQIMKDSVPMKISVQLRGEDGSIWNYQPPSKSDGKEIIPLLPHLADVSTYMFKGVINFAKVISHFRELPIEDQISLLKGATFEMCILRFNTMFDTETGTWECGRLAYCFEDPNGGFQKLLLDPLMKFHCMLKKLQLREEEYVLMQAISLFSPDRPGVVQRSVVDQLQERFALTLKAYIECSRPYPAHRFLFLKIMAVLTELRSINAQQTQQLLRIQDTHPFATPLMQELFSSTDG

[19] = target: Vitamin D3 receptor (Homo sapiens) (UniProt P11473); test: qHTS assay for small molecule agonists of vitamin D receptor signaling (AID 588543; calls by dose curve;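 also: 0% = DMSO basal and 100% = reference agonist control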)
Sequence of Vitamin D3 receptor (Homo sapiens) (P11473 whole entry, looked up): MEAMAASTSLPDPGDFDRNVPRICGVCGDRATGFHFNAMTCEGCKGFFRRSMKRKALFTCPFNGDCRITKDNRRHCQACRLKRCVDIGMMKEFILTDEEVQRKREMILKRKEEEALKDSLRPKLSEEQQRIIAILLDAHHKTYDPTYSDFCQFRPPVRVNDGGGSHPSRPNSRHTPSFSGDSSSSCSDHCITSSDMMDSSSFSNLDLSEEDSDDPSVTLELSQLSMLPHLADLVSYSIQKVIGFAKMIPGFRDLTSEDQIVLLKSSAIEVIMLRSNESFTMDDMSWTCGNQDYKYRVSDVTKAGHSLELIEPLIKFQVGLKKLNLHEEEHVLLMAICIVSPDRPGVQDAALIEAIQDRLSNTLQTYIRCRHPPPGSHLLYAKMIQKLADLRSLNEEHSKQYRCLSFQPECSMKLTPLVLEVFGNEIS
How it was run: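 GeneBLAzer VDR-UAS-bla HEK293T cells in 2% charcoal-stripped FBS medium were dosed with compound titrations for 16 h at 37 °C; CCF4 β-lactamase readout (405 nm ex, 460/530 nm em). EC50 and efficacy from Hill fits, normalized to 50 nM calcitriol (100%) and DMSO (0%).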

[20] = qHTS drug screen for cell cycle checkpoint inhibitors in PARPi-resistant BRCA-mutant ovarian cancer cell lines. (AID 1963452; calls by dose curve; also: potency is read from the fitted curve at half-maximal effect); conditions: PEO1/OlaR viability, CellTiter-Glo luminescence, 96 h; for Z-AUC: stronger effect = lower value
How it was run: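 PEO1, PEO4 and PEO1/OlaR ovarian cancer cells, 600 per well, exposed 96 h at 37C to a dilution series. Viability read by CellTiter-Glo luminescence, normalized to DMSO and empty wells; activity summarized as Z-AUC.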

C1OCOCO1
inactive: outcome [1] | outcome [2] | outcome [3] | Potency [4] | Potency [5] | Potency [6] | Potency [7] | Potency [8] | Potency [9] | Potency [10] | activation [11] 3.41% | Potency [12] | outcome [13] | activity change % (negative = inhibition) [14] 5.08% | activation [15] -3.32% | Potency [16] | outcome [17] | max response [18] -2.23%

Cc1c(N=C=O)cccc1N=C=O
inactive: outcome [1] | outcome [2] | outcome [3] | Potency [5] | Potency [6] | Potency [7] | Potency [8] | Potency [9] | Potency [10] | activation [11] -8.06% and -0.129% | Potency [12] | outcome [13] | outcome [19] | activity change % (negative = inhibition) [14] 2.21% and -0.0232% | activation [15] -0.524% and 6.01% | Potency [16] | outcome [17] | max response [18] -1.26% and -0.744%

CCCCC(CC)CN (centres undefined)
inactive: outcome [1] | outcome [2] | outcome [3] | Potency [4] | Potency [5] | Potency [6] | Potency [7] | Potency [8] | Potency [9] | Potency [10] | activation [11] -3.51% and -4.52% | Potency [12] | outcome [13] | outcome [19] | activity change % (negative = inhibition) [14] 20% and -6.26% | activation [15] -5.5% and 1.33% | Potency [16] | outcome [17] | max response [18] 1.98% and 0.48%

CCC(C)c1ccccc1O (centres undefined)
inactive: outcome [1] | outcome [2] | outcome [3] | Potency [4] | Potency [5] | Potency [6] | Potency [7] | Potency [8] | Potency [9] | Potency [10] | activation [11] -11.6% and -11.3% and 1.07% | Potency [12] | outcome [13] | outcome [19] | activity change % (negative = inhibition) [14] -2.64% and 0.537% | Potency [16] | outcome [17] | max response [18] 11.2% and -2.55% and 1.18%

CCCN(CCC)C(=O)SCC
inactive: outcome [1] | outcome [2] | outcome [3] | Potency [4] | Potency [5] | Potency [6] | Potency [7] | Potency [8] | Potency [9] | Potency [10] | activation [11] 1.32% and 12.8% | Potency [12] | outcome [13] | outcome [19] | activity change % (negative = inhibition) [14] 0.19% and 8.86% | activation [15] 0.439% and 11.8% | Potency [16] | outcome [17] | max response [18] 5.19% and 0.741%

O=C1c2ccccc2C(=O)C1c1ccc2ccccc2n1
active: Potency [4] 2510 nM | Potency [16] 1680 nM
inactive: outcome [1] | outcome [2] | Potency [5] | Potency [6] | Potency [7] | Potency [8] | activation [11] -2.81% and -4.97% | Potency [12] | outcome [13] | outcome [19] | activity change % (negative = inhibition) [14] -15.6% | activation [15] 5.56% and 14%

CC(C)(O)C1CCC(Nc2ccc3ncc(-c4cccc(C(F)(F)F)c4)n3n2)CC1 (centres undefined)
-1.21: Z-AUC ([20]; measured here: PEO4 Z-AUC)
-1.03: Z-AUC ([20]; measured here: PEO1 parental Z-AUC)
active: Potency [20] 5490 nM

c1ccc2c(c1)c1cccc3ccc4cccc2c4c31
inactive: outcome [1] | outcome [2] | outcome [3] | Potency [4] | Potency [5] | Potency [6] | Potency [7] | Potency [8] | Potency [9] | Potency [10] | activation [11] 2.22% and -5.73% | Potency [12] | activity change % (negative = inhibition) [14] 6.13% and -3.87% | activation [15] 8.13% and 3.99% | Potency [16] | max response [18] 4.91% and -2.4%

O=C(O)CC(C(=O)O)C(CC(=O)O)C(=O)O (centres undefined)
inactive: outcome [1] | outcome [2] | outcome [3] | Potency [4] | Potency [5] | Potency [6] | Potency [7] | Potency [8] | Potency [9] | Potency [10] | activation [11] -3.1% and -3.88% | Potency [12] | outcome [13] | outcome [19] | activity change % (negative = inhibition) [14] -3.7% and -9.45% | activation [15] -3.49% and -0.408% | Potency [16] | outcome [17] | max response [18] -5.76% and 4.78%
